Source: PubChem
In the library only some 2.7% were active in any assay of this set; here they are far more common.
ATG4B inhibitor = ATG4B protease inhibitors, primary screen, biochemical, fluorescence, uHTS; actives 0.51% (n = 340,000); inhibition, % at 8.33 µM; ATG4B cleavage of LC3-PLA2, NBD-HPC fluorescence, 1 h; AID 504462, 2011; Cysteine protease ATG4B (Homo sapiens), Q9Y4P1; in the data active = inhibition above about 40%
MPTP inh = mitochondrial permeability transition pore inhibitors, primary screen, biochemical, isolated mouse mitochondria, absorbance; Ca2+ swelling absorbance, 30 min; inhibition, % at 10 µM; actives 1.4% (n = 360,000);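 active = inhibition of 50% or more, scaled per plate between neutral and stimulator controls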
SKN-1 inh = suppressors of acrylamide-induced Pgst-4::GFP reporter in worms, primary screen, SKN-1 inhibitor project, whole organism, uHTS, GFP/RFP fluorescence ratio, strain VP596; inhibition, % at 21.8 µM; actives 0.49% (n = 360,000); AID 624304, 2012; C. elegans VP596 Pgst-4::GFP/RFP ratio, 24 h;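 active = interference check ratio from 0.5 to 1.5 plus GFP to RFP signal ratio inhibition reaching or exceeding a fixed threshold, cut at about 30% in these data, passing the limit was not always enough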
CendR NRP1 mod = modulators of CendR peptide binding to NRP-1, primary screen, biochemical, fluorescence polarization, uHTS. actives 0.85% (n = 360,000). FAM-RPARPAR peptide binding to NRP-1. inhibition, % at 25 µM;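 active = inhibition or corrected inhibition above about 18%, plus a signal ratio from 0.5 to 1.5, limit read from the data, passing the limit was not always enough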
Target sequence (O14786 whole entry, looked up): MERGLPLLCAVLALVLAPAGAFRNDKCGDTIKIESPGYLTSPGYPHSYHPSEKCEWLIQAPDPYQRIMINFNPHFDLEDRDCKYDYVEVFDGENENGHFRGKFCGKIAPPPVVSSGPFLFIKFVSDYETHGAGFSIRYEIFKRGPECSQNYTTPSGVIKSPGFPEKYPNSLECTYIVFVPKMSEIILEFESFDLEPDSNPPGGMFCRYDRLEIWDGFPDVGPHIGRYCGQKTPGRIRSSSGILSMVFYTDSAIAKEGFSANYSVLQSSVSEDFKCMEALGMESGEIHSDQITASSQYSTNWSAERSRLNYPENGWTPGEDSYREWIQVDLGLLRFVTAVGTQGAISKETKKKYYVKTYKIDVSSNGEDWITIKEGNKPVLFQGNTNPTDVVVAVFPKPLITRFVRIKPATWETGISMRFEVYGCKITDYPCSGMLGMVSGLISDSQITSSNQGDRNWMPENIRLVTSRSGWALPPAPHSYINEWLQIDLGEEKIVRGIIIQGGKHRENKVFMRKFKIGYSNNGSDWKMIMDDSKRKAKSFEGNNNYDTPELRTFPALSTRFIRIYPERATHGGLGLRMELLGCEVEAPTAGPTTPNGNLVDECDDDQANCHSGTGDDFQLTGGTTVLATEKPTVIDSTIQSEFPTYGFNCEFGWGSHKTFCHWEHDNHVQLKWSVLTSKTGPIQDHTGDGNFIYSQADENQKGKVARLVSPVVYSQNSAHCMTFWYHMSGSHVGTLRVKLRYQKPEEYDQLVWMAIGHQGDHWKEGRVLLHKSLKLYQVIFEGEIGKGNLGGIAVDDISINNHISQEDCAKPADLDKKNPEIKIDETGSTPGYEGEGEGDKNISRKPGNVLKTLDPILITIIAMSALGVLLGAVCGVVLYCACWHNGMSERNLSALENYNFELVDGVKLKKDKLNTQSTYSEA
CFTR F508del cor = F508del CFTR correction, initial screen, CFBE line, single point | activity (quench increase), % at 7.58 µM | actives 0.36% (n = 350,000) | CFBE cells, YFP halide quenching; stimulated with forskolin plus potentiator P3; % fluorescence drop versus neutral controls;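 active = mean added fluorescence quench of at least 8% versus neutral control, with both replicates also reaching 8%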;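 also: cells transiently co-express mutant CFTR-F508del with the halide-sensitive YFP; corrector assay measuring rescue of mutant channel to the surface after 24 h compound exposure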
Rh123 counter = fluorescence retest of MPTP screen hits in isolated mitochondria, single concentration; membrane potential, Rhodamine 123 fluorescence; actives 78% (n = 5,000); inhibition, % at 10 µM; shares compounds with MPTP inh; in the data active = inhibition above about 22%
MPTP swell DR = mitochondrial permeability transition pore inhibitors, dose response, biochemical, absorbance, uHTS hits | actives 58% (n = 780) | IC50, µM | shares compounds with MPTP inh | isolated mitochondria swelling; in the data active = IC50 below about 20 µM
MPTP counter DR = fluorescent counter-screen in isolated mitochondria, dose response, counter-screen for MPTP inhibitor project, biochemical, fluorescence, uHTS hits | IC50, µM | actives 49% (n = 780) | isolated mitochondria counterscreen, fluorescence read-out | shares compounds with MPTP inh | AID 651564, 2012; in the data active = IC50 below about 80 µM
Large screens that a line does not name were inactive (follow-up assays come after a bar, where shown); ! = not confirmed by another sample.

Cc1ccc(NC(=S)Nc2cccc3cnccc23)cc1C	none
Cc1ccc(S(=O)(=O)NNC(=O)Nc2ccc(Cl)c(Cl)c2)cc1	MPTP inh 86 | Rh123 counter 97
CCn1cc(C(=O)OCc2ccc(F)cc2)c(=O)c2ccc(C)nc21	none (no result: CFTR F508del cor)
CN1C(=O)c2cc(NC(=O)C3CC3)ccc2OC[C@H]2O[C@@H](CC(=O)NC3CCC3)CC[C@H]21	none (no result: ATG4B inhibitor, MPTP inh, SKN-1 inh, CendR NRP1 mod)
C[C@@H]1CN([C@@H](C)CO)C(=O)c2cc(-c3ccc(C#N)cc3)cnc2O[C@H]1CN(C)CC1CCCCC1	none (no result: ATG4B inhibitor, MPTP inh, SKN-1 inh, CendR NRP1 mod)
CCOc1cc(C=O)cc(N=Nc2cccc([N+](=O)[O-])c2)c1O	none
CC(C)c1c(O)ccc2c1CC[C@H]1C(C)(C)CCC[C@]21C	MPTP inh 98, CFTR F508del cor 9.0 | Rh123 counter inactive | MPTP swell DR inactive | MPTP counter DR 16
O=C(Nc1cc(-c2ccccc2)nn1C1CCCCC1)c1ccc(Cl)cc1	MPTP inh 64 | Rh123 counter 97
CN(NC(=S)Nc1ccc(OC(F)F)cc1)C(=S)Nc1ccc(OC(F)F)cc1	MPTP inh 84 (no result: CFTR F508del cor) | Rh123 counter 93
Cc1ccc(-c2nn(-c3ccccc3)cc2CSC(=N)N)cc1	MPTP inh 99, SKN-1 inh 43 (no result: CFTR F508del cor) | Rh123 counter inactive | MPTP swell DR 5.5 | MPTP counter DR 41
CN(c1ccc(OCC(=O)Nc2nc3ccccc3s2)cc1)S(=O)(=O)c1ccccc1	none
COc1ccc(NC(=O)N(C)C[C@@H]2OCCCC[C@@H](C)Oc3ccc(NC(=O)NC4CCCCC4)cc3C(=O)N([C@@H](C)CO)C[C@H]2C)cc1	none (no result: ATG4B inhibitor, MPTP inh, SKN-1 inh, CendR NRP1 mod)
COc1cccc(OCCNC(=O)CSc2ccc(C(F)(F)F)cc2[N+](=O)[O-])c1	MPTP inh 76.2 (no result: CFTR F508del cor) | Rh123 counter 45.7
CCN(CC(=O)Nc1cccc(OC)c1)c1ncnc2sc(C)c(C)c12	MPTP inh 72 (no result: CFTR F508del cor) | Rh123 counter 68
O=C(NCC(O)CO)[C@]1(Cc2ccccc2)N=C(c2ccc(OCCCO)cc2)O[C@@H]1c1ccccc1 (stereo not given in full)	none (no result: ATG4B inhibitor, MPTP inh, SKN-1 inh, CendR NRP1 mod)
CCCNC(=O)N[C@H]1CC[C@@H](CC(=O)NC2CCC2)O[C@H]1CO	none (no result: ATG4B inhibitor, MPTP inh, SKN-1 inh, CendR NRP1 mod)
COCC(=O)N1CCC2(CC1)CN(Cc1nccs1)[C@@H](CO)c1c2c2ccc(OC)cc2n1C	none (no result: ATG4B inhibitor, MPTP inh, SKN-1 inh, CendR NRP1 mod)
CN(C)CC/C=C1\c2ccccc2Sc2cc(F)c(Cl)cc21	none
Cc1cc(SCC(=O)N/N=C/c2ccc(O)c(O)c2)nc2ccccc12	none
COc1cc(/C=N/NC(=O)C2c3ccccc3Oc3ccccc32)ccc1O	MPTP inh 83 (no result: CFTR F508del cor) | Rh123 counter inactive | MPTP swell DR 16 | MPTP counter DR inactive
COc1ccccc1OC(=O)Nc1ccc(Cl)cc1	MPTP inh 58 | Rh123 counter 75
CSc1nc(N)nc(SCC(=O)Nc2ccc(Cl)cc2)c1C#N	MPTP inh 84.8 (no result: CFTR F508del cor) | Rh123 counter 81.9
Cc1ccc2[nH]c(=O)c(CN(CCCN(C)C)C(=O)Nc3ccc(Cl)cc3)cc2c1	none (no result: CFTR F508del cor)
Cc1ccc(OCCC(=O)Nc2ccc(C)c(F)c2)cc1	none
CCCCCCc1cc2cc(C(=O)NCc3ccccc3)c(=N)oc2cc1O	MPTP inh 86.5 (no result: CFTR F508del cor) | Rh123 counter 73.7
O=C(O)CCN1C(=O)/C(=C/c2ccc(-c3nc4ccccc4s3)o2)SC1=S	none (no result: CFTR F508del cor)
Cc1csc(NC(=O)c2ccc3ccccc3n2)n1	none
COc1cc(OC)c2c(-c3cccc(-c4ccc(C(C)=O)cc4)c3)cc(=O)oc2c1	none (no result: CFTR F508del cor)
CCOc1ccc2nc(NC(=O)Nc3ccccc3)sc2c1	MPTP inh 90.0 (no result: CFTR F508del cor) | Rh123 counter 74.0
O=C1c2c(O)ccc(O)c2C(=O)c2c(NCCNCCO)ccc(NCCNCCO)c21	MPTP inh 106! | Rh123 counter inactive
CCCCN(C(=O)c1cc(S(=O)(=O)N2CCOCC2)ccc1Cl)c1c(N)n(CC(C)C)c(=O)[nH]c1=O	none
Cc1ccc(OCc2cc(C(=O)N3CCC(Oc4cccnc4)CC3)no2)cc1C	MPTP inh 91.4 | Rh123 counter 88.8
O=C(Oc1ccc2ccc(OC(=O)N3CCCCCC3)cc2c1)N1CCCCCC1	MPTP inh 69 | Rh123 counter 81
CS(=O)(=O)N(CC(=O)Nc1cccc([N+](=O)[O-])c1)c1ccccc1	none
CN(C)CC/C=C1\c2ccccc2Sc2ccc(Cl)cc21	MPTP inh 97 | Rh123 counter inactive
COc1ccc(CC(=O)Nc2cccc(-c3csc(C)n3)c2)cc1	MPTP inh 104 (no result: CFTR F508del cor) | Rh123 counter inactive | MPTP swell DR inactive | MPTP counter DR inactive
C[C@@H]1CCCCO[C@H](CN(C)S(=O)(=O)c2ccc(F)cc2)[C@H](C)CN([C@@H](C)CO)C(=O)c2cc(NC(=O)CCC(F)(F)F)ccc2O1	none (no result: ATG4B inhibitor, MPTP inh, SKN-1 inh, CendR NRP1 mod)
CC(C)(C)n1ncc2c(=O)n(Cc3cccc(Cn4cnc5c(cnn5C(C)(C)C)c4=O)c3F)cnc21	MPTP inh 95.2 | Rh123 counter 87.4
CCCN1C[C@H](C)[C@H](OC)CN(C)C(=O)c2cc(NC(=O)NC3CCCCC3)ccc2OC[C@@H]1C	none (no result: ATG4B inhibitor, MPTP inh, SKN-1 inh, CendR NRP1 mod)
CC(C)Cn1c(N)c(C(=O)COC(=O)CC23CC4CC(CC(C4)C2)C3)c(=O)n(C)c1=O	MPTP inh 81 (no result: CFTR F508del cor) | Rh123 counter 116
C[C@@H]1CN([C@@H](C)CO)S(=O)(=O)c2ccc(C#CC3CCCC3)cc2O[C@@H]1CN(C)C(=O)Cc1ccccc1	none (no result: ATG4B inhibitor, MPTP inh, SKN-1 inh, CendR NRP1 mod)
C[C@H]1CN([C@@H](C)CO)C(=O)c2cc(NS(=O)(=O)c3ccc(F)cc3)ccc2O[C@@H]1CN(C)Cc1ccccc1	none (no result: ATG4B inhibitor, MPTP inh, SKN-1 inh, CendR NRP1 mod)
C[C@H](CO)N1C[C@H](C)[C@H](CN(C)C(=O)Nc2ccccc2)OCc2cn(nn2)CCCC1=O	none (no result: ATG4B inhibitor, MPTP inh, SKN-1 inh, CendR NRP1 mod)
Cc1cc(C)cc(NC(=O)C2(c3ccccc3)CC2(Cl)Cl)c1 (stereo not given)	MPTP inh 71 (no result: CFTR F508del cor) | Rh123 counter 76
CS(=O)(=O)N(CC(=O)Nc1cccc([N+](=O)[O-])c1)c1ccccc1F	none
Cc1ccc(S(=O)(=O)Nc2ccc3c(c2)C(=O)N([C@H](C)CO)C[C@@H](C)[C@@H](CN(C)C)OCCCC[C@H](C)O3)cc1	none (no result: ATG4B inhibitor, MPTP inh, SKN-1 inh, CendR NRP1 mod)
O=C(C[C@H]1C[C@H]2c3cc(NC(=O)C4CCOCC4)ccc3O[C@H]2[C@@H](CO)O1)NCCc1ccccc1	none (no result: ATG4B inhibitor, MPTP inh, SKN-1 inh, CendR NRP1 mod)
CN(C)C(=O)C[C@@H]1C=C[C@H](NC(=O)C2CCOCC2)[C@@H](CO)O1	none (no result: ATG4B inhibitor, MPTP inh, SKN-1 inh, CendR NRP1 mod)
CC(C)CN(C(=O)COC(=O)c1cccc2ccccc12)c1c(N)n(Cc2ccccc2)c(=O)[nH]c1=O	none
